Inconclusive results are not listed. The source made the active and inactive calls. Unless noted, the call rests on the fitted dose curve; in most records, active means well fitted curve in the direction sought with a large enough effect in the repeat runs; inconclusive means weak or mixed curves; inactive means no such curve, though single readings can be large; an effect the other way counts as inactive or inconclusive.
Columns and labels:
[1] = qHTS assay to identify small molecule agonists of the peroxisome proliferator-activated receptor delta (PPARd) signaling pathway - cell viability counter screen (AID 743211); further: nearly all actives have a fitted effect of over 55% in size
Procedure, shortened: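 HEK293H PPARd-bla, 3000 cells/well; 5 h preincubation 37C/5% CO2; cpd in DMSO, 17 h 37C; B/G FRET substrate 2 h RT; CellTiter-Glo 30 min RT, luminescence.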

[2] = target: Peroxisome proliferator-activated receptor delta (Homo sapiens) (UniProt Q03181); assay: qHTS assay to identify small molecule agonists of the peroxisome proliferator-activated receptor delta (PPARd) signaling pathway (AID 743212; calls by dose curve)
Procedure, shortened: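 A PPARd-bla HEK293H line with beta-lactamase under an Upstream Activator Sequence is treated with compounds at 37 C. Substrate loading for 2 h at room temperature precedes the fluorescence measurement.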

[3] = qHTS assay to identify small molecule antagonists of the peroxisome proliferator-activated receptor delta (PPARd) signaling pathway - cell viability counter screen (AID 743213); further: nearly all actives have a fitted effect of over 50% in size
Procedure, shortened: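 Cytotoxicity counter screen: CellTiter-Glo luminescence read 30 min after addition, in the same wells as the reporter assay. There, PPARd UAS-bla HEK293H cells (3000/well) were treated 17 h at 37 C with compound and 300 nM L165041.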

[4] = target: Peroxisome proliferator-activated receptor delta (Homo sapiens) (UniProt Q03181); assay: qHTS assay to identify small molecule antagonists of the peroxisome proliferator-activated receptor delta (PPARd) signaling pathway (AID 743215; active means well fitted inhibition curve with a large enough effect in the signal ratio in the repeat runs, not every such curve was filed as active; the % refers to the signal ratio;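 further: cells stimulated with agonist L165041 at 300 nM final during compound exposure; series mostly up to about 62 µM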)
Procedure, shortened: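 Antagonist-mode beta-lactamase reporter screen: HEK293H cells with UAS-bla under PPARd control, stimulated by 300 nM L165041 (final) alongside test compound for 17 h at 37 C, then FRET fluorescence after 2 h substrate incubation.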

[5] = target: Bile acid receptor (Homo sapiens) (UniProt Q96RI1); assay: qHTS assay to identify small molecule antagonists of the farnesoid-X-receptor (FXR) signaling pathway (AID 743217; active means well fitted inhibition curve with a large enough effect in the signal ratio in the repeat runs, not every such curve was filed as active; the % refers to the signal ratio)
Procedure, shortened: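 Beta-lactamase reporter under UAS control in HEK 293T cells; compound exposure 16 h at 37 °C in the presence of chenodeoxycholic acid (50 uM final); signal from B/G FRET substrate after 2 h at room temperature.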

[6] = target: Bile acid receptor (Homo sapiens) (UniProt Q96RI1); assay: qHTS assay to identify small molecule agonists of the farnesoid-X-receptor (FXR) signaling pathway (AID 743220; active means well fitted activation curve with a large enough effect in the signal ratio in the repeat runs, not every such curve was filed as active; the % refers to the signal ratio)
Procedure, shortened: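 Beta-lactamase reporter under UAS control in GeneBLAzer FXR HEK 293T cells (5000/well) measured with LiveBLAzer FRET substrate after 2 h at room temperature. Compound exposure lasted 16 h at 37C.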

[7] = target: Vitamin D3 receptor (Homo sapiens) (UniProt P11473); assay: qHTS assay to identify small molecule agonists of the vitamin D receptor (VDR) signaling pathway (AID 743222; calls by dose curve)
Procedure, shortened: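 Agonist activity measured in VDR-bla reporter cells. Exposure 16 h, 37C, 5% CO2; detection by B/G FRET substrate, 2 h RT.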

[8] = target: Vitamin D3 receptor (Homo sapiens) (UniProt P11473); assay: qHTS assay to identify small molecule antagonists of the vitamin D receptor (VDR) signaling pathway (AID 743223; active means well fitted inhibition curve with a large enough effect in the signal ratio in the repeat runs, not every such curve was filed as active; the % refers to the signal ratio)
Procedure, shortened: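 Antagonist mode uses 1alpha,25-dihydroxyvitamin D3 at 3 nM final as stimulus. VDR-bla cells receive compounds in DMSO, incubate 16 h at 37C, then a beta-lactamase FRET substrate for 2 h at room temperature before fluorescence measurement.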

[9] = qHTS assay to identify small molecule agonists of the vitamin D receptor (VDR) signaling pathway - cell viability counter screen (AID 743224); further: series mostly up to about 63 µM; nearly all actives have a fitted effect of over 50% in size
Procedure, shortened: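 VDR-bla cell line, quantitative HTS format; 16 h compound incubation (37C, 5% CO2); ATP-based CellTiter-Glo luminescence measured in the reporter assay wells.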

[10] = qHTS assay to identify small molecule antagonists of the vitamin D receptor (VDR) signaling pathway - cell viability counter screen (AID 743225); further: nearly all actives have a fitted effect of over 50% in size
Procedure, shortened: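 Read-out: CellTiter-Glo luminescence measured 30 min after reagent addition at room temperature. Cells were VDR-bla HEK 293T exposed 16 h at 37C, 5% CO2, to compound with 3 nM final calcitriol agonist.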

[11] = qHTS assay to identify small molecule agonists of the NFkB signaling pathway (AID 1159509; active means well fitted curve in the direction sought with a large enough effect in the signal ratio in the repeat runs, not every such curve was filed as active; the % refers to the signal ratio; further: series mostly up to about 61 µM)
Procedure, shortened: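 ME-180 NFkB-bla, 2,000 cells/well, overnight plating; cpd pinned in DMSO, 5 h 37 C; B/G FRET substrate 1.5 h RT; ex 405, em 460/530 nm.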

[12] = qHTS assay to identify small molecule agonists of the NFkB signaling pathway - cell viability counter screen (AID 1159515; calls by dose curve; further: series mostly up to about 61 µM; nearly all actives have a fitted effect of over 55% in size)
Procedure, shortened: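 Viability in NFkB-bla ME-180 cells was measured by CellTiter-Glo luminescence, 30 min room temperature, in wells already treated 5 hr with compounds and read for reporter FRET.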

[13] = qHTS assay to identify small molecule agonists of the endoplasmic reticulum stress response signaling pathway (AID 1159516; active means well fitted activation curve with a large enough effect in the signal ratio in the repeat runs, not every such curve was filed as active; the % refers to the signal ratio)
Procedure, shortened: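 ER stress element reporter (bla) in HeLa. 1,500 cells/well, overnight attachment; 5 hr compound; 2 hr RT substrate; dual-emission fluorescence.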

[14] = qHTS assay to identify small molecule agonists of the endoplasmic reticulum stress response signaling pathway - cell viability counter screen (AID 1159517; calls by dose curve;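 further: HeLa cells carrying an ER stress response element beta-lactamase reporter; series mostly up to about 61 µM; nearly all actives have a fitted effect of over 50% in size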)
Procedure, shortened: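 CellTiter-Glo was added to wells already read for beta-lactamase FRET, and luminescence was recorded 30 min later. Cells: ESRE-bla HeLa, 1,500 per well, compound exposure 5 hr at 37 C.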

[15] = qHTS assay to identify small molecule antagonists of the retinoid-related orphan receptor gamma (ROR-gamma) signaling pathway - cell viability counter screen (AID 1159520); further: nearly all actives have a fitted effect of over 50% in size
Procedure, shortened: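 Tet-on ROR gamma CHO cells (1,000/well) were plated 4 hr, given compounds in DMSO for 2 hr at 37 C, then induced with 1 uM final doxycycline for 16 hr. Viability was read as ATP by CellTiter-Glo luminescence after 30 min.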

[16] = target: Nuclear receptor ROR-gamma (Homo sapiens) (UniProt P51449); assay: qHTS assay to identify small molecule antagonists of the retinoid-related orphan receptor gamma (ROR-gamma) signaling pathway (AID 1159521)
Procedure, shortened: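 CHO Tet-on RORγ, RORE-luc reporter. Cpd 2 h pre-incubation, then dox hyclate 1 uM final, 16 h, 37 C/5% CO2. ONE-Glo luminescence; decrease = antagonist.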

[17] = qHTS assay to identify small molecule agonists of the AP-1 signaling pathway - cell viability counter screen (AID 1159525; calls by dose curve; further: nearly all actives have a fitted effect of over 55% in size)
Procedure, shortened: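 ME-180 AP-1-bla, 2500 cells/well, Opti-MEM + 0.5% dialyzed FBS; overnight 37 °C; cpd 15-pt titration, 5 h 37 °C; CellTiter-Glo 30 min RT; luminescence read; normalised to TOAB and DMSO controls.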

[18] = qHTS assay to identify small molecule agonists of the AP-1 signaling pathway (AID 1159526; calls by dose curve)
[19] = qHTS assay to identify small molecule agonists of the farnesoid-X-receptor (FXR) signaling pathway - cell viability counter screen (AID 743218); further: nearly all actives have a fitted effect of over 45% in size
Procedure, shortened: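 In GeneBLAzer FXR-UAS-bla HEK 293T cells, compounds act for 16 h at 37 C. Cell viability is then scored in the reporter wells by CellTiter-Glo, 30 min at RT, luminescence.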

[20] = qHTS assay to identify small molecule antagonists of the farnesoid-X-receptor (FXR) signaling pathway - cell viability counter screen (AID 743221; active means well fitted cell-killing curve with a large enough effect in the repeat runs, not every such curve was filed as active; further: nearly all actives have a fitted effect of over 50% in size)
Procedure, shortened: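 Luminescence from CellTiter-Glo measures cytotoxicity in GeneBLAzer FXR-UAS-bla HEK 293T cells. Cells were exposed to compounds with 50 uM chenodeoxycholic acid (final) for 16 h at 37 C, in wells also used for the reporter readout.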

Measured: Potency

Chain of Bile acid receptor (Homo sapiens) (Q96RI1 whole entry, looked up): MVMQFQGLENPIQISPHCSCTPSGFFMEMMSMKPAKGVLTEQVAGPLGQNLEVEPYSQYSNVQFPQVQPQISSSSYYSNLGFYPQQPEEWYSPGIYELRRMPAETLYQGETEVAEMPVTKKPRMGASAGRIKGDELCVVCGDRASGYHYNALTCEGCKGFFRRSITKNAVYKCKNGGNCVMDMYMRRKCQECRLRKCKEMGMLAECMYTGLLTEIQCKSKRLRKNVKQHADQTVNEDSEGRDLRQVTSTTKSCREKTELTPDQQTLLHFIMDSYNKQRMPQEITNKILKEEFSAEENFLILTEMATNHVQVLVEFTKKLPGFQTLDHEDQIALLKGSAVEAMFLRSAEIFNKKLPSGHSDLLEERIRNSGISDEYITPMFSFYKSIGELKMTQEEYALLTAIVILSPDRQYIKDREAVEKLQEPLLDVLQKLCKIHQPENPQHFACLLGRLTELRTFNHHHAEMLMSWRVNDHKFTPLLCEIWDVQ
Chain of Vitamin D3 receptor (Homo sapiens) (P11473 whole entry, looked up): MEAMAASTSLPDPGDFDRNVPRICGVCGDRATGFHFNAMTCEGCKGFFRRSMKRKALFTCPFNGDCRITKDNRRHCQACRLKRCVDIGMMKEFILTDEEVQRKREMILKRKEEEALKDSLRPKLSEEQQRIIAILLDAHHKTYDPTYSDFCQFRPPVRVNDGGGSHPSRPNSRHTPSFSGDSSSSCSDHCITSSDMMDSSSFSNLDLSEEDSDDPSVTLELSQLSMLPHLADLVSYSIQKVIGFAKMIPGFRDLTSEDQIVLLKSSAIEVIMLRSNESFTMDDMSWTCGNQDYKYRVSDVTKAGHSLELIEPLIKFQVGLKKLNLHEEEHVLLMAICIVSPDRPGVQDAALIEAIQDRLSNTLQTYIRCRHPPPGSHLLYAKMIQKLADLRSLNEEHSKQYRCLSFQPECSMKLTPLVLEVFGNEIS
Chain of Peroxisome proliferator-activated receptor delta (Homo sapiens) (Q03181 whole entry, looked up): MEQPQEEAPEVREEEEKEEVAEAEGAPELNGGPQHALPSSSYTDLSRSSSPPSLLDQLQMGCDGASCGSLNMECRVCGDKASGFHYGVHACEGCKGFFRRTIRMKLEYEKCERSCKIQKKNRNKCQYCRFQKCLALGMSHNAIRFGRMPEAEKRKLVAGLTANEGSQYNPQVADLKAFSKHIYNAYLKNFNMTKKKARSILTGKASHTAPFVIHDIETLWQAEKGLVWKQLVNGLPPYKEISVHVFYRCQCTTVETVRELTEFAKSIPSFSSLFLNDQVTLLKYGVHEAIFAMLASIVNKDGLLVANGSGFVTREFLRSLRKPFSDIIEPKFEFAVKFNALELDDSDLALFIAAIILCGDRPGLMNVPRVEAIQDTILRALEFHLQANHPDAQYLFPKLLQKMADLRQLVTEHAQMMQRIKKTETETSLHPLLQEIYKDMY

NC(CSCC(=O)O)C(=O)O (stereo not drawn)
not listed: [19] | [20]
inactive: all other assays above

CC(=O)CC(C)C
inactive: all assays above

Cn1cc(S(C)=O)c(=O)c2ccc(F)cc21 (stereo not drawn)
inactive: all assays above

CCS(=O)(=O)c1ccc(OC)c(C(=O)OC)c1
not listed: [7] | [8]
inactive: all other assays above

CCCCCCCCS(=O)(=O)Cl
not listed: [5] | [6] | [10]
inactive: all other assays above

CC(C)(CC(=O)O)C(=O)O
not listed: [5] | [6]
inactive: all other assays above

CCCCOCCOCCOCCCC
not listed: [7] | [8]
inactive: all other assays above

CN1CC(=O)NC1=N
inactive: all assays above

NS(=O)(=O)c1cc2c(cc1Cl)NC(C1CC3C=CC1C3)NS2(=O)=O (stereo not drawn)
not listed: [5] | [6]
inactive: all other assays above

CO[Si](CCCOCC1CO1)(OC)OC (stereo not drawn)
not listed: [5] | [8] | [10]
inactive: all other assays above

O=c1n(CCO)c(=O)n(CCO)c(=O)n1CCO
inactive: all assays above

C=COCC1CCC(CO)CC1 (stereo not drawn)
not listed: [20]
inactive: all other assays above

C=C(C)CS(=O)(=O)O
not listed: [7] | [8] | [9] | [20]
inactive: all other assays above

FC1(F)C(F)(F)C(F)(F)C2(F)C(F)(F)C(F)(F)C(F)(F)C(F)(F)C2(F)C1(F)F (stereo not drawn)
not listed: [8]
inactive: all other assays above
